From PubChem BioAssay (NCATS)
Results filed as inconclusive are left out. Entries that show only a call come without a potency. Activity calls are given as the source filed them. The call rests on the fitted dose curve; in most records, active means well fitted cell-killing curve with a large enough effect; inconclusive means small, poorly fitted or top-dose-only effect, or effect the other way; inactive means no such curve, though single readings can be large or run the other way. Non-standard residues stand in square brackets, D forms with d. Residues, ends and D or L forms follow the SMILES beside them. Peptide text beside a SMILES is read from it. *: point of attachment. Sta = CC(C)C[C@H](N)[C@@H](O)CC(=O)O; Isovaleryl = CC(C)CC(=O)*
Potency means the concentration at half of the fitted maximal effect.

Assay: Quantitative High-Throughput drug screen in 47 multiple myeloma cell lines against the NCATS MIPE library collection: KMS27_JCRB cell viability assay (AID 1918970); further: nearly all actives have a fitted effect of over 30% in size
Settings: KMS27 myeloma cells, CellTiter-Glo ATP viability, 48 h; series mostly up to 45.8 µM
Source text: PI: Beverly A. Mock Ph.D.
Laboratory of Cancer Biology and Genetics,
Center for Cancer Research, National Cancer Institute,
National Institute of Health, Bethesda, Maryland
Drug resistance and disease progression are common in multiple myeloma (MM) patients, underscoring the need for new therapeutic combinations. […] We hypothesized that effective combinations would reduce MYC expression and enhance p16 activity. […] These preclinical data identify potentially useful drug combinations for evaluation in drug-resistant MM and reveal potential mechanisms of combined drug sensitivity.
Described herein is the primary MIPE qHTS used to cherrypick compounds. Validated compounds were then further tested for potential synergistic activiy.
[1] Peat TJ, Gaikwad SM, Dubois W, Gyabaah-Kessie N, Zhang S, Gorjifard S, Phyo Z, Andres M, Hughitt VK, Simpson RM, Miller MA, Girvin AT, Taylor A, Williams D, D'Antonio N, Zhang Y, Rajagopalan A, Flietner E, Wilson K, Zhang X, Shinn P, Klumpp-Thomas C, McKnight C, Itkin Z, Chen L, Kazandijian D, Zhang J, Michalowski AM, Simmons JK, Keats J, Thomas CJ, Mock BA. Drug combinations identified by high-throughput screening promote cell cycle transition and upregulate Smad pathways in myeloma. […] Epub 2023 Jun 24. PMID: 37356470; PMCID: PMC10408729.
SEQUENCE No. (e.g., 1, 2, 3, etc.); […] (e.g., Cells, Incubation, Reagent, etc.); VALUE and DESCRIPTION.
1; Cells; 5 uL; white, solid bottom 1536-well Greiner assay plate.
2; Compounds; 23 nL; Kalypsis pin tool (Wako USA) equipped with a 1536-well pin head to transfer to the assay plates.
3; Incubation; 48 hours; 37C incubation.
4; Reagent;5uL; CellTiter Glo (Promega).
5; Detector; 425V; Luminescence; Viewlux PerkinElmer.
NOTES (numbers refer to Sequence numbers above)
1. The cell-based screening methods employed in this study were like those previously published. Briefly, the corresponding myeloma cell lines were screened in 1,536-well plates with 500 cells, 5-uL per well for inhibition of cell viability (assessed by measuring ATP levels with CellTiterGlo).
2. NCATS MIPE 4.0 library of approved and investigational drugs were added using the Kalypsis pin tool. Wells treated with DMSO only for 100% viability and media only wells for 0% viability were used as controls.
3. The assay plates were covered and incubated for 48 hours in a 37C, 5% CO2 incubator with controlled humidity.
4. After 48 hours, CellTilter-GloTM luminescent substrate mix (Promega) reagent was added to the assay plate and plates we incubated for 5 min at room temperature.
5. Signal was measured as median relative luminescence units on a ViewLux (PerkinElmer) multiplate reader.
[1] Heske CM, Davis MI, Baumgart JT, Wilson K, Gormally MV, Chen L, Zhang X, Ceribelli M, Duveau DY, Guha R, Ferrer M, Arnaldez FI, Ji J, Tran HL, Zhang Y, Mendoza A, Helman LJ, Thomas CJ. Matrix Screen Identifies Synergistic Combination of PARP Inhibitors and Nicotinamide Phosphoribosyltransferase (NAMPT) Inhibitors in Ewing Sarcoma. Clin Cancer Res. 2017 Dec 1;23(23):7301-7311. doi: 10.1158/1078-0432.CCR-17-1121. Epub 2017 Sep 12. PMID: 28899971; PMCID: PMC6636827.
With `COC(=O)C1=C(C)NC(C)=C(C(=O)OCCCN2CCC(c3ccccc3)(c3ccccc3)CC2)C1c1cccc([N+](=O)[O-])c1` (stereo not given) the Potency was “inactive”. In the case of `CCOC(=O)C1=C[C@@H](OC(CC)CC)[C@H](NC(C)=O)[C@@H](N)C1`, the Potency is reported as “inactive”. In the case of `C[C@]12CCC(=O)C=C1CC[C@@H]1[C@H]2[C@@H](O)C[C@@]2(C)[C@H]1CC[C@]2(O)C(=O)CO`, the Potency is reported as “inactive”. With `O=C(NOCC1CC1)c1ccc(F)c(F)c1Nc1ccc(I)cc1Cl` the Potency was 4.18 µM (active). In the case of `CC(C)Oc1ccc2c(=O)c(-c3ccccc3)coc2c1`, the Potency is reported as “inactive”. In the case of `Cc1nc2n(c(=O)c1CCN1CCC(c3noc4cc(F)ccc34)CC1)CCCC2`, the Potency is reported as “inactive”. In the case of `COc1cc2c(cc1OC)C1CC(=O)C(CC(C)C)CN1CC2` (stereo not given), the Potency is reported as “inactive”. With `Cc1cc2c(s1)Nc1ccccc1N=C2N1CCN(C)CC1` the Potency was “inactive”. With `N=C(N)c1ccc2cc(OC(=O)c3ccc(N=C(N)N)cc3)ccc2c1` the Potency was “inactive”. With `CN(C)c1ccc2nc3ccc(=[N+](C)C)cc-3sc2c1` the Potency was 1.32 µM (active). For `CCC[C@@H]1C[C@@H](C(=O)N[C@@H]([C@H]2O[C@H](SC)[C@H](O)[C@@H](O)[C@H]2O)[C@@H](C)O)N(C)C1`, the Potency was “inactive”. With `Cc1c(OCC(F)(F)F)ccnc1CS(=O)c1nc2ccccc2[nH]1` (stereo not given) the Potency was “inactive”. With `Clc1ccc(C(Cn2ccnc2)OCc2ccsc2Cl)c(Cl)c1` (stereo not given) the Potency was 26.4 µM (active). For `Cc1cc(Cl)ccc1OCCCC(=O)NO`, the Potency was 3.32 µM (active). With `Clc1ccc2c(N3CCN(CCCN4CCN(c5ccnc6cc(Cl)ccc56)CC4)CC3)ccnc2c1` the Potency was “inactive”. With `O=C(CCc1ccc(O)cc1)c1c(O)cc(O)cc1O` the Potency was 1.05 µM (active). For `CC(C)(S)[C@@H](N)C(=O)O`, the Potency was “inactive”. For `CC(C)CC(=O)N[C@H](C(=O)N[C@H](C(=O)N[C@@H](CC(C)C)[C@@H](O)CC(=O)N[C@@H](C)C(=O)N[C@@H](CC(C)C)[C@@H](O)CC(=O)O)C(C)C)C(C)C` (Isovaleryl-VV[Sta]A[Sta]-OH), the Potency was “inactive”. For `O=C1CCc2ccc(OCCCCN3CCN(c4cccc(Cl)c4Cl)CC3)cc2N1`, the Potency was “inactive”. With `CN(C)CCc1c[nH]c2ccc(Cn3cncn3)cc12` the Potency was 16.6 µM (active). For `CC(C)c1ccc2c(c1)c(SC(C)(C)C)c(CC(C)(C)C(=O)O)n2Cc1ccc(Cl)cc1`, the Potency was “inactive”. For `CC(C)c1ccc2oc3nc(N)c(C(=O)O)cc3c(=O)c2c1`, the Potency was “inactive”. With `NC(=NCc1ccccc1)NC(=O)c1nc(Cl)c(N)nc1N` the Potency was 33.2 µM (active). With `COc1c(O)cc2c(c1O)[C@@H]1O[C@H](CO)[C@@H](O)[C@H](O)[C@H]1OC2=O` the Potency was “inactive”. With `COc1cc2c(N3CCN(C(=O)Nc4ccc(OC(C)C)cc4)CC3)ncnc2cc1OCCCN1CCCCC1` the Potency was “inactive”. With `NNc1nncc2ccccc12` the Potency was “inactive”. For `Cc1ccc(C(=O)c2cc(O)c(O)c([N+](=O)[O-])c2)cc1`, the Potency was 23.5 µM (active). For `Cc1ccc(Nc2nccc(N(C)c3ccc4c(C)n(C)nc4c3)n2)cc1S(N)(=O)=O`, the Potency was 20.9 µM (active). For `CCCCCCCCCCCCCCCCCCCCCCO`, the Potency was “inactive”. In the case of `COc1ccc(C2(C#N)CCC(C(=O)O)CC2)cc1OC1CCCC1` (stereo not given), the Potency is reported as “inactive”. With `Cn1c(NCCN(CCO)CCCc2ccc([N+](=O)[O-])cc2)cc(=O)n(C)c1=O` the Potency was 26.4 µM (active). In the case of `Oc1ccc(-c2nc(-c3ccc(F)cc3)c(-c3ccncc3)[nH]2)cc1`, the Potency is reported as “inactive”. For `COC(=O)[C@H](Cc1ccccc1)NC(=O)[C@@H](N)CC(=O)O` (H-Asp-Phe-OMe), the Potency was “inactive”. In the case of `Nc1ccc(S(N)(=O)=O)cc1`, the Potency is reported as “inactive”. With `Cc1cc(=O)oc2cc(O)ccc12` the Potency was “inactive”. In the case of `O=C(c1ccccc1)c1ccc2n1CCC2C(=O)O` (stereo not given), the Potency is reported as “inactive”. With `NS(=O)(=O)c1cc(C(=O)O)c(NCc2ccco2)cc1Cl` the Potency was “inactive”. With `O=C(OC1C[C@H]2CC[C@@H](C1)[N+]21CCCC1)C(O)(c1ccccc1)c1ccccc1` (stereo not given in full) the Potency was “inactive”. For `Clc1ccc(C(Cn2ccnc2)OCc2c(Cl)cccc2Cl)c(Cl)c1` (stereo not given), the Potency was 23.5 µM (active). For `Cc1nccn1CC1CCc2c(c3ccccc3n2C)C1=O` (stereo not given), the Potency was “inactive”.
